For eight compounds, growth results are on record in PubChem BioAssay (NCI).

Compounds without any hit were thinned out: in the full panel of roughly 83,000, 20% have a hit.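 Each cell line was grown in a 96-well plate and treated with one concentration of compound for 48 hours. Values below 10 were considered active.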 Values without a mark were called inactive. Calls of active or inactive are those of the source.

Test systems include SK-MEL-2 melanoma; EKVX NSCLC; SN12C renal; UO-31 renal; TK-10 renal; ACHN renal; CAKI-1 renal; A498 renal; CCRF-CEM leukemia; MOLT-4 leukemia; SR leukemia; RPMI-8226 leukemia; OVCAR-8 ovarian; OVCAR-5 ovarian; OVCAR-4 ovarian; SK-OV-3 ovarian; IGROV1 ovarian; OVCAR-3 ovarian; HS 578T breast; NCI/ADR-RES ovarian.
Common to all, as to assay: NCI-60 one-dose screen, 48 h (100 = growth as untreated, 0 = no growth, -100 = all killed)
Common to all, as to details: 10 µM unless noted

As for `O=C1Nc2ccc(F)cc2/C1=C/C(=O)c1cc2ccccc2oc1=O`, the growth in the test with SK-MEL-2 melanoma was 102%; with EKVX NSCLC, 90.3%; in the test with SN12C renal, 104%; with UO-31 renal, 62.1%; with TK-10 renal, 161%; in the test on ACHN renal, 62.5%. Further, the growth with CAKI-1 renal is 88.8%; in the test with A498 renal, 128%; in the test with CCRF-CEM leukemia, 39.6%; in the test with MOLT-4 leukemia it was 65%; in the test on SR leukemia, 42.1%; in the test with RPMI-8226 leukemia, 78.8%. In addition, the growth in the test on OVCAR-8 ovarian is 105%; in the test on OVCAR-5 ovarian, 113%; in the test on OVCAR-4 ovarian, 89.1%; with SK-OV-3 ovarian it was 88.7%; in the test with IGROV1 ovarian, 105%; in the test on OVCAR-3 ovarian, 85.9%. The growth in the test with HS 578T breast is 101%; in the test with NCI/ADR-RES ovarian it was 103%.

With `CC(=O)c1c2c(c3ccc4c5ccccc5ccc4n13)C(=O)c1ccccc1C2=O`, the growth in the test on SK-MEL-2 melanoma is 93.3%; with EKVX NSCLC, 77%; with SN12C renal it was 89.9%; in the test with UO-31 renal, 59.3%; in the test on TK-10 renal, 118%; with ACHN renal, 75.6%. Moreover, the growth was 85.6% in the test with CAKI-1 renal; 189% in the test with A498 renal; 99.9% with CCRF-CEM leukemia; 90.6% with MOLT-4 leukemia; 77.4% in the test on SR leukemia; 101% in the test with RPMI-8226 leukemia. In addition, the growth is 89.2% with OVCAR-8 ovarian; 115% with OVCAR-5 ovarian; 85.4% in the test with OVCAR-4 ovarian; 97.1% in the test on SK-OV-3 ovarian; 84.5% in the test with IGROV1 ovarian; 108% in the test with OVCAR-3 ovarian. Besides, the results for the growth in the test with HS 578T breast and in the test on NCI/ADR-RES ovarian were 82.2% and 96.3%, respectively.

Turning to `O=CNc1cccc(-n2cnc3cc(-c4ccc(O)cc4)ccc32)c1`, the growth is 79.2% in the test on SK-MEL-2 melanoma; 71.5% in the test with EKVX NSCLC; 22.9% in the test with SN12C renal; 10.3% in the test with UO-31 renal; 79.3% with TK-10 renal; 16.9% in the test with ACHN renal. For the same compound, the growth in the test on CAKI-1 renal is 42.2%; with A498 renal, 147%; in the test with CCRF-CEM leukemia, 23%; in the test with MOLT-4 leukemia, 27.7%; in the test with SR leukemia, 33.8%; in the test with RPMI-8226 leukemia it was 24.3%. Moreover, the growth in the test with OVCAR-8 ovarian is 31.6%; with OVCAR-5 ovarian, 68.7%; with OVCAR-4 ovarian it was 65.4%; with SK-OV-3 ovarian, 28.4%; with IGROV1 ovarian, 44.3%; with OVCAR-3 ovarian, 26.8%. Further, the growth in the test on HS 578T breast was 24.4%; in the test on NCI/ADR-RES ovarian it was 12.1%.

Regarding `Cn1cc(-c2cc(N)n3nc(-c4c[nH]c5ccc(F)cc45)cc3n2)c2cc(Br)cnc21`, the growth is 87.3% in the test on SK-MEL-2 melanoma; 65.5% in the test on EKVX NSCLC; 69.3% in the test on SN12C renal; 47.3% in the test on UO-31 renal; 90.9% in the test on TK-10 renal; 39.5% with ACHN renal. For the same compound, the growth was 46% in the test on CAKI-1 renal; 109% in the test with A498 renal; -42.9% (active) with CCRF-CEM leukemia; -10.4% (active) in the test on MOLT-4 leukemia; -23.5% (active) in the test on SR leukemia; 19.2% in the test on RPMI-8226 leukemia. The growth was 42.8% with OVCAR-8 ovarian; 74.2% in the test on OVCAR-5 ovarian; 71.6% in the test on OVCAR-4 ovarian; 104% in the test with SK-OV-3 ovarian; 70.7% in the test on IGROV1 ovarian; 109% in the test with OVCAR-3 ovarian. For the same compound, the growth in the test on HS 578T breast is 86.4%; in the test with NCI/ADR-RES ovarian it was 56%.

In the case of `CC1=C(C(=O)OCc2ccccc2)C(c2cccc3ccccc23)n2c(nc3ccccc32)N1` (stereo not given), the growth with SK-MEL-2 melanoma is 18%; with EKVX NSCLC, 41.9%; in the test with SN12C renal, 30.6%; with UO-31 renal, 34.2%; with TK-10 renal it was 66.6%; in the test on ACHN renal, 41.1%. Moreover, the growth in the test on CAKI-1 renal was 30.5%; in the test on A498 renal, 62.6%; in the test on CCRF-CEM leukemia, 25.8%; in the test with MOLT-4 leukemia, 32.3%; in the test with SR leukemia, 19%; with RPMI-8226 leukemia it was 15.3%. Moreover, the growth in the test with OVCAR-8 ovarian was 31.2%; in the test on OVCAR-5 ovarian, 41%; with OVCAR-4 ovarian it was 46.7%; in the test with SK-OV-3 ovarian, 25.2%; in the test on IGROV1 ovarian, 31.3%; with OVCAR-3 ovarian, -6.62% (active). Moreover, the values for the growth in the test on HS 578T breast and in the test on NCI/ADR-RES ovarian were 5.52% (active) and -6.92% (active), respectively.

On to `COc1cc2cc(C(=O)N3C[C@@H](CCl)c4c3cc(OC(=O)N(CCC(=O)N3CCN(C)CC3)[C@H]3CCSSC3)c3ccccc43)[nH]c2c(OC)c1OC`, for which the growth is -85% (active) in the test on SK-MEL-2 melanoma; -67.7% (active) with EKVX NSCLC; -10.3% (active) in the test with SN12C renal; -26.9% (active) in the test on UO-31 renal; 8.66% (active) in the test with TK-10 renal; -6.81% (active) in the test with ACHN renal. Also, the growth is 13.7% with CAKI-1 renal; -19.6% (active) in the test with A498 renal; 32% with CCRF-CEM leukemia; -9.57% (active) in the test on MOLT-4 leukemia; -22.9% (active) in the test on SR leukemia; -5.04% (active) in the test with RPMI-8226 leukemia. The growth in the test with OVCAR-8 ovarian is -49.8% (active); in the test with OVCAR-5 ovarian, -4.73% (active); in the test with OVCAR-4 ovarian, -11.9% (active); with SK-OV-3 ovarian it was 10.8%; in the test with IGROV1 ovarian it was -16.7% (active); in the test with OVCAR-3 ovarian, -55.8% (active). The figures for the growth in the test with HS 578T breast and in the test on NCI/ADR-RES ovarian were -14.1% (active) and -55.3% (active), respectively.

`COc1ccc2[nH]cc(-c3cc4nc(-c5cn(C)c6ncccc56)cc(N)n4n3)c2c1`: the growth was 97.2% with SK-MEL-2 melanoma; 55.1% in the test with EKVX NSCLC; 26.2% in the test with SN12C renal; 12.3% in the test on UO-31 renal; 78.1% in the test on TK-10 renal; 7.66% (active) with ACHN renal. The growth in the test with CAKI-1 renal is -65.2% (active); with A498 renal, 116%; in the test with CCRF-CEM leukemia it was -34.3% (active); in the test with MOLT-4 leukemia, -9.04% (active); with SR leukemia, -9.65% (active); in the test with RPMI-8226 leukemia, -33.4% (active). Besides, the growth is -40.6% (active) in the test on OVCAR-8 ovarian; -17.6% (active) in the test on OVCAR-5 ovarian; -26.4% (active) in the test on OVCAR-4 ovarian; 103% with SK-OV-3 ovarian; -62.5% (active) in the test on IGROV1 ovarian; -57.6% (active) in the test on OVCAR-3 ovarian. Moreover, the figures for the growth with HS 578T breast and in the test on NCI/ADR-RES ovarian were -10.3% (active) and -15.6% (active), respectively.

Take `CN1CCc2c(sc3ncnc(N/N=C/c4cccc(Cl)c4Cl)c23)C1`: the growth in the test on SK-MEL-2 melanoma is 104%; in the test on EKVX NSCLC, 67.4%; in the test on SN12C renal, 10.3%; in the test on UO-31 renal, 42.6%; in the test with TK-10 renal, 72.7%; in the test with ACHN renal, -39.1% (active). Besides, the growth in the test with CAKI-1 renal is 79.4%; in the test with A498 renal it was 114%; in the test on CCRF-CEM leukemia it was 4.9% (active); in the test on MOLT-4 leukemia it was 6.34% (active); in the test with SR leukemia it was 8.87% (active); in the test on RPMI-8226 leukemia, -16% (active). For the same compound, the growth was -38.6% (active) in the test on OVCAR-8 ovarian; 88% with OVCAR-5 ovarian; -24.8% (active) with OVCAR-4 ovarian; 90.6% in the test on SK-OV-3 ovarian; 10.6% in the test with IGROV1 ovarian; 25.1% with OVCAR-3 ovarian. Also, the growth with HS 578T breast is 38.2%; with NCI/ADR-RES ovarian it was 49.4%.
